# From the supplement of paper PMC9794691
# Tests used:
# [1] = test system: H1975; test: area under confluence curve of osimertinib + compound combination regimen (DTP regrowth); compare to osimertinib-only DTP control AUC of the same experiment (AUC (confluence x time, arbitrary)); conditions: test compound dose 100 nM, DMSO control AUC in same experiment: 26010
# Summary of the method: (§1)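 The area under the IncuCyte confluence–time curve, calculated in Prism and taken as the median of triplicates where available, is the value reported. It was measured in EGFR-mutant NSCLC lines that received the EGFR inhibitor either alone, followed by a test compound, or together with a fixed-dose test compound until the persister stage (10–21 days) and then drug-free medium. Medium was refreshed every 3–4 days until the inhibitor-only wells were confluent again.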
# [2] = test system: HCC2279; test: as above; conditions: test compound dose 100 nM, DMSO control AUC in same experiment: 9426
# Summary of the method: as §1
# [3] = test system: HCC2935; test: as above; conditions: test compound dose 100 nM, DMSO control AUC in same experiment: 11459
# Summary of the method: as §1
# [4] = test system: HCC4006; test: as above; conditions: test compound dose 100 nM, DMSO control AUC in same experiment: 16638
# Summary of the method: as §1
# [5] = test system: HCC827; test: as above; conditions: test compound dose 100 nM, DMSO control AUC in same experiment: 35394
# Summary of the method: as §1
# [6] = test system: II-18; test: as above; conditions: test compound dose 100 nM, DMSO control AUC in same experiment: 13556
# Summary of the method: as §1
# [7] = test system: H1975; test: area under confluence curve of compound monotherapy; compare to DMSO control AUC of the same experiment (AUC (confluence x time, arbitrary)); conditions: 1000 nM; DMSO control AUC in same experiment: 15857
# Summary of the method: (§2)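 EGFR-mutant adenocarcinoma lines (RPMI 1640, 10% FBS, 37 °C, 5% CO2) were seeded at 20,000–30,000 cells/well in 48-well plates and next day given test compound alone at one dose (highest with <50% parental inhibition, or 1 uM), refreshed after PBS washes every 3–4 days, then drug-free from DTP stage (10–21 days). IncuCyte confluence was tracked until EGFR-inhibitor-only wells regrew. Area under the confluence curve came from Prism (median of triplicates where run), beside same-experiment vehicle AUC.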
# [8] = test system: HCC2279; test: as above; conditions: 1000 nM; DMSO control AUC in same experiment: 14404
# Summary of the method: as §2
# [9] = test system: HCC2935; test: as above; conditions: 1000 nM; DMSO control AUC in same experiment: 19215
# Summary of the method: as §2
# [10] = test system: HCC4006; test: as above; conditions: 1000 nM; DMSO control AUC in same experiment: 18415
# Summary of the method: as §2
# [11] = test system: HCC827; test: as above; conditions: 1000 nM; DMSO control AUC in same experiment: 21320
# Summary of the method: as §2
# [12] = test system: II-18; test: as above; conditions: 1000 nM; DMSO control AUC in same experiment: 11834
# Summary of the method: as §2
Structure (SMILES),"area under confluence curve ([1]; dosing schedule: sequential, osimertinib-only DTP control AUC in same experiment: 9919)","area under confluence curve ([1]; dosing schedule: upfront, osimertinib-only DTP control AUC in same experiment: 15327)","area under confluence curve ([2]; dosing schedule: sequential, osimertinib-only DTP control AUC in same experiment: 11520)","area under confluence curve ([2]; dosing schedule: upfront, osimertinib-only DTP control AUC in same experiment: 21942)","area under confluence curve ([3]; dosing schedule: sequential, osimertinib-only DTP control AUC in same experiment: 9121)","area under confluence curve ([3]; dosing schedule: upfront, osimertinib-only DTP control AUC in same experiment: 12748)","area under confluence curve ([4]; dosing schedule: sequential, osimertinib-only DTP control AUC in same experiment: 19238)","area under confluence curve ([4]; dosing schedule: upfront, osimertinib-only DTP control AUC in same experiment: 21234)","area under confluence curve ([5]; dosing schedule: sequential, osimertinib-only DTP control AUC in same experiment: 25096)","area under confluence curve ([5]; dosing schedule: upfront, osimertinib-only DTP control AUC in same experiment: 27382)","area under confluence curve ([6]; dosing schedule: sequential, osimertinib-only DTP control AUC in same experiment: 3520)","area under confluence curve ([6]; dosing schedule: upfront, osimertinib-only DTP control AUC in same experiment: 6532)",area under confluence curve [7],area under confluence curve [8],area under confluence curve [9],area under confluence curve [10],area under confluence curve [11],area under confluence curve [12]
COC(=O)c1ccc([C@H]2c3[nH]c4ccccc4c3C[C@H](C(=O)OC)N2C(=O)CCl)cc1 + C=CC(=O)Nc1cc(Nc2nccc(-c3cn(C)c4ccccc34)n2)c(OC)cc1N(C)CCN(C)C [osimertinib],7660,13400,13900,20100,5900,6780,19000,21000,6740,27100,183,1800,–,–,–,–,–,–
C[C@@H](Oc1cc(-c2cnn(C3CCNCC3)c2)cnc1N)c1c(Cl)ccc(F)c1Cl [Crizotinib],–,–,–,–,–,–,–,–,–,–,–,–,9870,13900,19300,16500,19500,6690
